{"source": "PubChem BioAssay (Tox21)", "note": "Records with an inconclusive call do not appear. The source made the active and inactive calls. Calls follow the shape of the dose curve; as a rule, active = well fitted inhibition curve with a large enough effect in the signal ratio in the repeat runs (not every such curve was filed as active); inconclusive = weak or mixed curves, or effect the other way; inactive = no such curve, though single readings can be large or run the other way; the % refers to the signal ratio."}
{"target": "Peroxisome proliferator-activated receptor delta (Homo sapiens) (UniProt Q03181)", "sequence (Q03181 whole entry, looked up)": "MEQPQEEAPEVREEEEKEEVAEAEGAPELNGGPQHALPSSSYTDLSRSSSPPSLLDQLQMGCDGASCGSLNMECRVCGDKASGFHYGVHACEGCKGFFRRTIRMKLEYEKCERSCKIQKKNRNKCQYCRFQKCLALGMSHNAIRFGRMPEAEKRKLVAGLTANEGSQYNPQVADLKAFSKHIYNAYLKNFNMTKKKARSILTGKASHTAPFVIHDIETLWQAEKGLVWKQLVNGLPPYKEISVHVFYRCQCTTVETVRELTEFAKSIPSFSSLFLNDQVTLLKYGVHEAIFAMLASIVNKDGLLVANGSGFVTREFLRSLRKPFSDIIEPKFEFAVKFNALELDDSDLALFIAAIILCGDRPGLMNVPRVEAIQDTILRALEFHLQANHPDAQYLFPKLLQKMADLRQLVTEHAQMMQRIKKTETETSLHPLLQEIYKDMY", "test": "qHTS assay to identify small molecule antagonists of the peroxisome proliferator-activated receptor delta (PPARd) signaling pathway (AID 743215);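 also: cells stimulated with agonist L165041 at 300 nM final during compound exposure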", "details": "HEK293H PPARd-UAS-bla, beta-lactamase FRET ratio, antagonist, 17 h; series mostly up to 62 µM", "from_the_text": "U.S. Tox21 Program National Center for Advancing Translational Sciences [NCATS] NIH Chemical Genomics Center [NCGC] U.S. Environmental Protection Agency [EPA] National Institutes of Environmental Health Sciences [NIEHS] National Toxicology Program [NTP] U.S. Food and Drug Administration [FDA] Tox21 Assay Overview: The peroxisome proliferator-activated receptors (PPARs) are lipid-activated transcription factors of the nuclear receptor superfamily with three distinct subtypes namely PPAR alpha, PPAR delta (PPARd) and PPAR gamma. All these subtypes heterodimerizes with Retinoid X receptor (RXR) and have different physiological functions. […] To identify the compounds that inhibit PPAR-delta signaling, GeneBLAzer PPAR delta UAS-bla HEK293H cell line (Invitrogen, Carlsbad, CA, USA) containing a beta-lactamase reporter gene under the control of an Upstream Activator Sequence (UAS) was used to screen the Tox21 compound library.\nTox21 Assay Protocol Summary: PPARd-bla cells were dispensed at 3000 cells/5uL/well in 1536-well black wall/clear bottom plates using a Multidrop Combi (Thermo Fisher Scientific, Waltham, MA) dispenser. After the assay plates were incubated at 37 C and 5% CO2 for 5 h, 23 nL of compounds dissolved in DMSO, positive controls or DMSO only was transferred to the assay plate by a Pintool station (Kalypsys, San Diego, CA), followed by addition of 1ul L165041 (300 nM, final concentration in the wells). The assay plates were incubated at 37 C for 17 h, and then 1 uL of LiveBLAzerTM B/G FRET substrate was added using a Bioraptr Flying Reagent Dispenser (FRD) workstation (Beckman Coulter, Indianapolis, IN, USA). The assay plates were incubated at room temperature for 2 h and fluorescence intensity was measured by an Envision plate reader (PerkinElmer, Shelton, CT)."}
{"smiles": "CCOc1ccccc1O", "outcome": "inactive"}
{"smiles": "C[C@H]1C[C@H]2[C@@H]3CCC4=CC(=O)C=C[C@]4(C)[C@@]3(F)[C@@H](O)C[C@]2(C)[C@@]1(O)C(=O)COP(=O)(O)O", "outcome": "inactive"}
{"smiles": "Sc1nc(S)nc(S)n1", "outcome": "inactive"}
{"smiles": "OCC(O)c1ccccc1", "note": "(stereo not given)", "outcome": "inactive"}
{"smiles": "O=C1c2ccccc2C(=O)c2c1ccc(O)c2O", "outcome": "inactive"}
{"smiles": "Clc1ccccc1-c1nc(-c2ccncc2)no1", "outcome": "inactive"}
{"smiles": "COC(=O)Cc1cccc2ccccc12", "outcome": "inactive"}
{"smiles": "Nc1cccc2c(=O)[nH][nH]c(=O)c12", "outcome": "inactive"}
{"smiles": "Cc1ccc2ccccc2c1[N+](=O)[O-]", "outcome": "inactive"}
{"smiles": "CCC(C)C1N=C(C)C(C)S1", "note": "(stereo not given)", "outcome": "inactive"}
{"smiles": "CCc1ccc(C(=O)C(C)CN2CCCCC2)cc1", "note": "(stereo not given)", "outcome": "inactive"}
{"smiles": "Clc1cc(Cl)c2c(c1)N=C1CCCCCN1C2", "outcome": "inactive"}
{"smiles": "Oc1ccc(CCNCCCCCCNCCc2ccccc2)cc1O", "outcome": "inactive"}
{"smiles": "COc1ccc(/C(C)=C/C(=O)O)c(OC)c1", "outcome": "inactive"}
{"smiles": "CCCCCCCCCCCCCCCCN", "outcome": "inactive"}
{"smiles": "CC(C(=O)O)c1ccc(/C=C2\\CCCCC2=O)cc1", "note": "(stereo not given)", "outcome": "inactive"}
{"smiles": "C=C(C)C(=O)OCCCCCCCCCCOC(=O)C(=C)C", "outcome": "inactive"}
{"smiles": "O=C(c1ccc(Cl)cc1)c1ccc(Cl)cc1", "outcome": "inactive"}
{"smiles": "O=C(Cl)c1ccc(F)c(Cl)c1", "outcome": "inactive"}
{"smiles": "O=C(O)c1ccc2cc(O)ccc2c1", "outcome": "inactive"}
{"smiles": "CC(CN=Cc1ccccc1O)N=Cc1ccccc1O", "note": "(stereo not given)", "outcome": "inactive"}
{"smiles": "NC(=O)c1ccccc1C(N)=O", "outcome": "inactive"}
{"smiles": "O=C(C1CCCCC1)N1CC(=O)N2CCCc3ccccc3C2C1", "note": "(stereo not given)", "outcome": "inactive"}
{"smiles": "O=C(O)c1ccccc1-n1cc(C(=O)O)c(=O)c2cc(Nc3c(F)cc(F)cc3Cl)c(Cl)cc21", "outcome": "inactive"}
{"smiles": "Cc1ccc(Cl)c(OCC(O)CNC(C)(C)C)c1", "note": "(stereo not given)", "outcome": "inactive"}
{"smiles": "CCOCCn1c(N2CCCN(C)CC2)nc2ccccc21", "outcome": "inactive"}
{"smiles": "CC1=C(C)C(=O)C(C(CCCCCC(=O)O)c2ccccc2)=C(C)C1=O", "note": "(stereo not given)", "outcome": "inactive"}
{"smiles": "Cc1cc(C)n(CO)n1", "outcome": "inactive"}
{"smiles": "SCCOCCOCCS", "outcome": "inactive"}
{"smiles": "CC1(C)[C@@H]2CC[C@]3(C2)[C@@H]1C(=O)CCC3(C)C", "outcome": "inactive"}
{"smiles": "N#C[C@@H]1CC(F)(F)CN1C(=O)CNC1CC2CCC(C1)N2c1ncccn1", "note": "(stereo not given in full)", "outcome": "inactive"}
{"smiles": "C1CCN(CN2CCCCC2)CC1", "outcome": "inactive"}
{"smiles": "CCOc1ccc(NC(C)=O)cc1N", "outcome": "inactive"}
{"smiles": "COc1ccc(C(=O)c2ccc(C)cc2)c(O)c1", "outcome": "inactive"}
{"smiles": "CO[C@@H]1COCC[C@@H]1N[C@@H]1CC[C@@](C(=O)N2CCc3ncc(C(F)(F)F)cc3C2)(C(C)C)C1", "outcome": "inactive"}
{"smiles": "COc1ccc(/C=C/S(=O)(=O)NC(=O)c2ccc(C)cc2Cl)cc1", "outcome": "inactive"}
{"smiles": "C1=COCCC1", "outcome": "inactive"}
{"smiles": "O=Cc1ccc([N+](=O)[O-])cc1", "outcome": "inactive"}
{"smiles": "O=C(O)c1ccncc1", "outcome": "inactive"}
{"smiles": "CC(C)=CCC/C(C)=C/C=N/O", "outcome": "inactive"}
